Here are results for 21 compounds from PubChem BioAssay (EPA / NIEHS).

Active and inactive are the calls of the source. Rule for the calls: active = hit-call score of the fitted dose curve at least 0.9, where 1 is the maximum; inactive = score below 0.9.

Common to all, as to conditions: mRNA level, 48 h; actives raise or lower the signal
Read-out in test [1]: Bcl-2 (BID) gene, BID (gene 637)
The test can be described thus: LTEA_HepaRG_BID: Life Technologies and Expression Analysis (LTEA) Assay for Bcl-2 (BID) gene using HepaRG (AID 2283476). In short, it runs like this: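 Transcript levels of BID, measured by qRT-PCR and normalized to three housekeeping genes, were fitted bidirectionally against DMSO controls. Cells were HepaRG, dosed 48 h at up to 100 uM.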

Read-out in another test: Caspase-3 (Homo sapiens) (UniProt P42574)
The test can be described thus: LTEA_HepaRG_CASP3: Life Technologies and Expression Analysis (LTEA) Assay for cysteine-aspartic acid protease (CASP3) using HepaRG (AID 2283477). In short, it runs like this:
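HepaRG, 48 h exposure, 8 conc. (top 100 uM, half-log steps, duplicate), 0.5% DMSO vehicle; qRT-PCR of CASP3 transcript, housekeeping-normalised (ACTB/GAPDH/POLR2A); bidirectional curve fit vs DMSO baseline.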

Read-out in test [2]: Cytochrome P450 (CYP1A2), CYP1A2 (gene 1544)
The test can be described thus: LTEA_HepaRG_CYP1A2: Life Technologies and Expression Analysis (LTEA) Assay for Cytochrome P450 (CYP1A2) using HepaRG (AID 2283479). In short, it runs like this:
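HepaRG, 48 h exposure, top 100 uM, half-log 8-pt, 0.5% DMSO vehicle, duplicates. Readout: TaqMan qRT-PCR of CYP1A2 mRNA, housekeeping-normalized (ACTB/GAPDH/POLR2A). Gain/loss fit relative to DMSO baseline.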

Read-out in test [3]: cysteine-aspartic acid protease (CASP8), CASP8 (gene 841)
Nature of the test: LTEA_HepaRG_CASP8: Life Technologies and Expression Analysis (LTEA) Assay for cysteine-aspartic acid protease (CASP8) using HepaRG (AID 2283480). In short, it runs like this:
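Differentiated HepaRG cells in serum-free induction medium, 48 h exposure, eight-point half-log series from 100 uM in 0.5% DMSO, duplicates. CASP8 mRNA by qRT-PCR, normalized to ACTB, GAPDH, POLR2A; bidirectional fit versus DMSO.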

Read-out in test [4]: Cytochrome P450 (CYP2B6), CYP2B6 (gene 1555)
Nature of the test: LTEA_HepaRG_CYP2B6: Life Technologies and Expression Analysis (LTEA) Assay for Cytochrome P450 (CYP2B6) using HepaRG (AID 2283481). In short, it runs like this:
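Read-out is CYP2B6 mRNA by TaqMan qRT-PCR, normalized to three housekeeping genes and fitted bidirectionally against 0.5% DMSO baseline. Human HepaRG cells received test chemicals for 48 h, top concentration 100 uM, half-log dilutions.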

Read-out in test [5]: Cytochrome P450 2C19 (Homo sapiens) (UniProt P33261)
The test can be described thus: LTEA_HepaRG_CYP2C19: Life Technologies and Expression Analysis (LTEA) Assay for CYP2C19 using HepaRG (AID 2283482). In short, it runs like this:
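HepaRG, 48 h chemical exposure, 8-pt half-log series from 100 uM in 0.5% DMSO, duplicates. Readout: CYP2C19 mRNA by TaqMan qRT-PCR, housekeeping-normalized. Bidirectional fit vs DMSO baseline; phenobarbital 1mM as induction control.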

Read-out in the next test: CYP2C8 (gene 1558)
Nature of the test: LTEA_HepaRG_CYP2C8: Life Technologies and Expression Analysis (LTEA) Assay for CYP2C8 using HepaRG (AID 2283483). An outline of the steps:
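Differentiated HepaRG cells in serum-free induction medium exposed 48 h in duplicate to 8 half-log concentrations from 100 uM in 0.5% DMSO. CYP2C8 mRNA by qRT-PCR normalized to ACTB, GAPDH, POLR2A; bidirectional fit versus DMSO.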

Read-out in another test: CYP2C9 (gene 1559)
The test can be described thus: LTEA_HepaRG_CYP2C9: Life Technologies and Expression Analysis (LTEA) Assay for CYP2C9 using HepaRG (AID 2283484). In short, it runs like this: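 Differentiated human HepaRG cells in serum-free induction medium were exposed 48 h to chemicals in 8-point half-log series from 100 uM (0.5% DMSO), in duplicate. CYP2C9 mRNA was measured by qRT-PCR, normalized to ACTB/GAPDH/POLR2A, with bidirectional fitting versus DMSO.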

Read-out in a further test: CYP2E1 (gene 1571)
The test can be described thus: LTEA_HepaRG_CYP2E1: Life Technologies and Expression Analysis (LTEA) Assay for CYP2E1 using HepaRG (AID 2283485). In short, it runs like this:
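Human liver line HepaRG, plated 48 h, then serum-free induction medium + chemical x 48 h; 8-pt CRC from 100 uM, half-log, 0.5% DMSO, n=2. Readout: CYP2E1 mRNA qRT-PCR vs ACTB/GAPDH/POLR2A; bidirectional fit vs DMSO.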

Read-out in test [6]: Cytochrome P450 (CYP24A1), CYP24A1 (gene 1591)
Nature of the test: LTEA_HepaRG_CYP24A1: Life Technologies and Expression Analysis (LTEA) Assay for Cytochrome P450 (CYP24A1) using HepaRG (AID 2283478). An outline of the steps: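 qRT-PCR read-out: CYP24A1 transcript levels normalized to three housekeeping genes, bidirectional curve fits against 0.5% DMSO baseline. Human HepaRG cells treated 48 h with chemicals at eight concentrations from 100 uM in half-log steps.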

In general, AC50 refers to the concentration at which the activity in the assay is half-maximal.

Cytochrome P450 2C19 (Homo sapiens), sequence (P33261 whole entry, looked up): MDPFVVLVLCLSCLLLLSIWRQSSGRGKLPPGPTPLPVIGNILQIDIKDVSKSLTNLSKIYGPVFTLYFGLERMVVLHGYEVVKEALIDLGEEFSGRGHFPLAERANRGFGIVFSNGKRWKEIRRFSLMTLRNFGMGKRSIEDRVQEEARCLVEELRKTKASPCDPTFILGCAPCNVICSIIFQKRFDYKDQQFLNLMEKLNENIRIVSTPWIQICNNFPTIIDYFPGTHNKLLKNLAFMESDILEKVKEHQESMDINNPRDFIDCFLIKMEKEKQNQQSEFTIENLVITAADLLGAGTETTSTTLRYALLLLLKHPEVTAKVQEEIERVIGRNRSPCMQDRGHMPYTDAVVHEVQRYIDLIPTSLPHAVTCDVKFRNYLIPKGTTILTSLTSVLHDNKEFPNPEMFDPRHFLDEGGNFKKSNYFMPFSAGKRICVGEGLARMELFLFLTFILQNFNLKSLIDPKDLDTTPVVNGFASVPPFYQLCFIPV
Caspase-3 (Homo sapiens), sequence (P42574 whole entry, looked up): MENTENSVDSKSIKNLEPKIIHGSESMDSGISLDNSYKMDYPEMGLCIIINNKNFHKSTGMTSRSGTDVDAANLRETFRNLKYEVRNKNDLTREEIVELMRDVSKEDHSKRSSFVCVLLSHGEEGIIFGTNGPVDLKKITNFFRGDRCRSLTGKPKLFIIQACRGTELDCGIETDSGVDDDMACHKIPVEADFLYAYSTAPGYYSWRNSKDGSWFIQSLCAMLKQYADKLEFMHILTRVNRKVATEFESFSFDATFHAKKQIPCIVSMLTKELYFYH

Take `O=c1[nH]sc2ccccc12`: the outcome (in test [1]; with Caspase-3 (Homo sapiens); in [3]; in test [4]; in test [5]; in the test with CYP2C8 (gene 1558)) was inactive. Also, the result with CYP2C9 (gene 1559) and in the test with CYP2E1 (gene 1571) was inactive. The AC50 in [2] was 80.3 µM (active).
As to `c1ccc(C[n+]2cccc3ccccc32)cc1`, the compound was classed as inactive (in test [1]; with Caspase-3 (Homo sapiens); in test [2]; in [3]). Moreover, the AC50 in test [4] was 50 µM (active); in [5], 50 µM (active); with CYP2C8 (gene 1558) it was 30 µM (active); with CYP2C9 (gene 1559), 31 µM (active); with CYP2E1 (gene 1571), 24.6 µM (active).
Consider `Cc1ncc(CO)c(CO)c1O`, for which the call (in test [1]; with Caspase-3 (Homo sapiens); in [6]; in [4]; in test [5]; with CYP2C8 (gene 1558)) was inactive. The compound was classed as inactive in the test with CYP2C9 (gene 1559) and in the test with CYP2E1 (gene 1571).
With `Cc1ccc(C(C)C)cc1`, the compound was classed as inactive (in [1]; with Caspase-3 (Homo sapiens); in test [6]; in test [3]; in [4]; in test [5]). For the same compound, the compound was classed as inactive in the test with CYP2C8 (gene 1558), in the test with CYP2C9 (gene 1559) and in the test with CYP2E1 (gene 1571).
As for `C[C@]12CC[C@@H]3c4ccc(O)cc4CC[C@H]3[C@@H]1CCC2=O`, the compound was called inactive (in [1]; with Caspase-3 (Homo sapiens)).
Regarding `O=c1ccc2ccccc2o1`, the result (in test [1]; with Caspase-3 (Homo sapiens); in test [6]; in test [5]; in the test with CYP2C8 (gene 1558); with CYP2C9 (gene 1559)) was inactive. The AC50 was 40.3 µM (active) in [4] and 50 µM (active) with CYP2E1 (gene 1571).
Consider `Cc1cc(F)ccc1-c1cc(N2CC[C@@H](O)[C@H]2CO)ncc1N(C)C(=O)C(C)(C)c1cc(C(F)(F)F)cc(C(F)(F)F)c1`, for which the result (in [1]; in test [6]; with CYP2C9 (gene 1559)) was inactive. The AC50 in the test with Caspase-3 (Homo sapiens) was 76.6 µM (active); in test [2] it was 21.1 µM (active); in test [4], 22.3 µM (active); in [5], 23.7 µM (active); with CYP2C8 (gene 1558), 21.4 µM (active); with CYP2E1 (gene 1571) it was 10.3 µM (active).
Turning to `CC1=CC(=O)/C(=C(/C)O)C(=O)O1`, the compound was classed as inactive (in test [1]; in the test with Caspase-3 (Homo sapiens); in [6]; in [3]; in test [4]; in test [5]). For the same compound, the call with CYP2C8 (gene 1558), with CYP2C9 (gene 1559) and in the test with CYP2E1 (gene 1571) was inactive.
For `CCCCCCCCCCCO`, the result (in [1]; with Caspase-3 (Homo sapiens); in [6]; in test [3]; in test [4]; in [5]) was inactive. Moreover, the call with CYP2C8 (gene 1558), in the test with CYP2C9 (gene 1559) and with CYP2E1 (gene 1571) was inactive.
For the compound `CN1C(=O)CC[C@H]1c1cccnc1`, the compound was called inactive (in [1]; in the test with Caspase-3 (Homo sapiens); in [3]; in test [4]; in test [5]; with CYP2C8 (gene 1558)). Moreover, the compound was classed as inactive with CYP2C9 (gene 1559) and in the test with CYP2E1 (gene 1571). Moreover, the AC50 in test [2] was 91.4 µM (active).
Regarding `O=C=NCCCCCCN=C=O`, the compound was called inactive (in test [1]; with Caspase-3 (Homo sapiens); in test [6]; in test [4]; in test [5]; in the test with CYP2C8 (gene 1558)). For the same compound, the outcome with CYP2C9 (gene 1559) and with CYP2E1 (gene 1571) was inactive.
`CCO[Si](CCCNC(N)=O)(OCC)OCC`: the outcome (in test [1]; with Caspase-3 (Homo sapiens); in test [6]; in test [3]; in [4]; in test [5]) was inactive. The compound was classed as inactive with CYP2C8 (gene 1558), with CYP2C9 (gene 1559) and with CYP2E1 (gene 1571).
Consider `CCOC(=O)O[C@H](C)OC(=O)c1ccc2c(c1)cc(C(=O)NC1CCN(C(C)C)CC1)n2Cc1cc(-c2ccc(Cl)s2)on1`, for which the result (in test [1]; in the test with Caspase-3 (Homo sapiens); in test [6]; in test [4]; in [5]; with CYP2C8 (gene 1558)) was inactive. Further, the call in the test with CYP2C9 (gene 1559) and in the test with CYP2E1 (gene 1571) was inactive. For the same compound, in [2], the AC50 was 69.7 µM (active).
For `Cc1cccc2ccccc12`, the compound was called inactive (in [1]; in the test with Caspase-3 (Homo sapiens); in [2]; in test [3]; in test [4]; in test [5]). In addition, the compound was called inactive with CYP2C8 (gene 1558), with CYP2C9 (gene 1559) and with CYP2E1 (gene 1571).
With `CCN(Cc1cccnc1)C(=O)c1cccc(Cl)c1[C@]1(C)C(=O)N(Cc2ccc(OC)cc2OC)c2ccc(Cl)cc21`, the outcome (in [1]; with Caspase-3 (Homo sapiens); in [6]) was inactive. The concentration at half-maximal activity (AC50) is 22.2 µM (active) in [2]; 25.8 µM (active) in [4]; 26.1 µM (active) in test [5]; 25.8 µM (active) with CYP2C8 (gene 1558); 26.2 µM (active) with CYP2C9 (gene 1559); 16.1 µM (active) in the test with CYP2E1 (gene 1571).
On to `CCN(Cc1cccc(S(=O)(=O)O)c1)c1ccc(C(=C2C=CC(=[N+](CC)Cc3cccc(S(=O)(=O)O)c3)C=C2)c2ccccc2S(=O)(=O)[O-])cc1`, for which the call (in test [1]; with Caspase-3 (Homo sapiens); in test [6]; in test [2]; in test [4]; in test [5]) was inactive. Moreover, the outcome with CYP2C8 (gene 1558), with CYP2C9 (gene 1559) and in the test with CYP2E1 (gene 1571) was inactive.
Regarding `CC[C@H](NC(=O)c1cc(F)ccc1NS(=O)(=O)c1cccc2cccnc12)c1ccccc1`, the outcome (in [1]; with Caspase-3 (Homo sapiens); in [6]; in test [3]; in the test with CYP2C8 (gene 1558)) was inactive. The half-maximal activity concentration (AC50) was 88.2 µM (active) in [4], 0.972 µM (active) in test [5], 78.5 µM (active) in the test with CYP2C9 (gene 1559) and 22.3 µM (active) with CYP2E1 (gene 1571).
Regarding `NCc1cccc(C2CCN(C(=O)c3ccc(C#Cc4ccccc4F)o3)CC2)c1`, the concentration at half-maximal activity (AC50) in test [1] is 79.9 µM (active); in test [3] it was 78 µM (active); in test [4] it was 83 µM (active); in test [5], 89.3 µM (active); with CYP2C8 (gene 1558) it was 94 µM (active); with CYP2C9 (gene 1559), 91.7 µM (active). In the test with CYP2E1 (gene 1571), the AC50 is 79.3 µM (active). Moreover, the compound was called inactive (with Caspase-3 (Homo sapiens); in test [6]).
For `CCCCCCCCOC(=O)c1cc(O)c(O)c(O)c1`, the result (in [1]; in the test with Caspase-3 (Homo sapiens); in [3]; in [4]; in [5]; with CYP2C8 (gene 1558)) was inactive. Further, the outcome with CYP2C9 (gene 1559) and with CYP2E1 (gene 1571) was inactive.
For `CC1(C)NC(=O)N(c2ccc([N+](=O)[O-])c(C(F)(F)F)c2)C1=O`, the compound was called inactive (in [1]; with Caspase-3 (Homo sapiens); in [3]). Moreover, the half-maximal activity concentration (AC50) was 85.5 µM (active) in [2]; 81.4 µM (active) in test [4]; 12.4 µM (active) in [5]; 85.5 µM (active) with CYP2C8 (gene 1558); 83.6 µM (active) with CYP2C9 (gene 1559); 63.2 µM (active) in the test with CYP2E1 (gene 1571).
Take `Cc1cc2c(cc1C(F)(F)F)N(C(=O)Nc1ccc(Oc3cccnc3C)nc1)CC2`: the half-maximal activity concentration (AC50) is 75 µM (active) in [1], 73.6 µM (active) in test [3], 12.2 µM (active) in [4] and 46 µM (active) with CYP2C9 (gene 1559). Further, the call (in the test with Caspase-3 (Homo sapiens); in test [5]; with CYP2C8 (gene 1558)) was inactive.
